The record followed here is PubChem BioAssay (NCATS).

Values without a mark were called inactive. Activity calls are given as the source filed them. How the calls were made is not given here.
Potency means the concentration at half of the fitted maximal effect.

The experiment has as its system HIV-1 nucleocapsid protein NCp7 (binding to TG oligonucleotide). Kind of experiment: HIV Nucleocapsid (AID 346).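 Further: potency is for inhibitors that block NC binding and lower polarization.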 As to conditions: HIV-1 NC / fluorescein-TGTGTGTG probe, fluorescence polarization. The method in brief: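 Fluorescence polarization readout: labelled TG4xF oligo (10 nM) with 100 nM nucleocapsid protein, high-salt (250mM NaCl) Hepes pH 7.5 buffer containing zinc and fresh reducing agents. Compounds added by pin tool; incubation 1 hr, room temperature.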
For orientation: In fluorescence polarisation assays a small probe gives low polarisation when free and higher when bound to something large.
As to `Cc1noc(C)c1-c1nccc(N2CCNCC2)n1`, the Potency was more than 20 µM.
To `O=C(c1csnn1)N1CCC2(CCCN(Cc3cc(C(F)(F)F)cc(C(F)(F)F)c3)C2)CC1` belongs more than 20 µM; to `COCCn1c(=O)c(-c2cccs2)nc2cnc(Oc3ccccc3)nc21`, more than 20 µM; to `N#CCCn1c(=O)c(-c2ccc(Cl)cc2)nc2cnc(N3CCOCC3)nc21`, more than 20 µM.
For `COC(=O)N1CCC2(CCCN(Cc3ccccc3)C2)CC1` the value was more than 20 µM.
For `COc1ccc(-n2c(=O)c(-c3cccs3)nc3cnc(Nc4ccccc4)nc32)cc1` the value was 4.01 µM (active); for `CN(C)Cc1ccccc1-c1cc(Nc2ccccc2)ncn1`, more than 20 µM.
As to `COc1ccc(-n2c(=O)c(CCc3ccccc3)nc3cnc(N4CCOCC4)nc32)cc1`, the Potency was more than 20 µM.
For `O=c1c(-c2cc(F)cc(F)c2)nc2cnc(N3CCOCC3)nc2n1Cc1cccs1` the value was more than 20 µM.
To `N#Cc1cccc(-c2nccc(NCc3ccccc3)n2)c1` belongs more than 20 µM.
To `COc1ccccc1-c1ccc2ncnc(NCCN3CCOCC3)c2c1` belongs more than 20 µM; to `CC(=O)NCCNc1ncncc1-c1ccccc1CN(C)C`, more than 20 µM.
Consider `COc1ccccc1CN1CCCC2(CCN(C(=O)c3cccn3C)CC2)C1`, for which the Potency was more than 20 µM.
On to `CC(C)NC(=O)N1CCC2(CC1)CCN(C(=O)c1cccc(F)c1)CC2`, for which the Potency was more than 20 µM.
To `CN(C)c1ncc2nc(-c3ccccc3)c(=O)n(CCC#N)c2n1` belongs more than 20 µM; to `c1ccc(CNc2ncnc3ccc(-c4ccoc4)cc23)cc1`, more than 20 µM; to `CS(=O)(=O)N1CCC2(CCN(Cc3nccs3)CC2)CC1`, more than 20 µM.
Consider `COCCNc1ccnc(-c2ccccc2CN(C)C)n1`, for which the Potency is more than 20 µM.
To `COc1ccc(C(=O)N2CCC[C@@]3(CCN(C(=O)Nc4cccc(C#N)c4)C3)C2)cc1` belongs more than 20 µM; to `O=C(c1ccncc1)N1CCC2(CC1)CN(c1cccc(-c3ccccc3)c1)C2`, more than 20 µM.
To `Cn1cccc1C(=O)N1CCC2(CCCN(c3ncccn3)C2)CC1` belongs more than 20 µM.
For `Cc1noc(C)c1-c1nc(Nc2ccccc2)c2ccccc2n1` the value was more than 20 µM; for `O=C(Nc1ccccc1)N1CC[C@@]2(CCCN(C(=O)c3cccc(F)c3)C2)C1`, more than 20 µM.
As to `COc1ccc(CNc2ccnc(-c3ccc(N(C)C)cc3)n2)c(OC)c1`, the Potency is more than 20 µM.
With `COCCn1c(=O)c(-c2ccccc2)nc2cnc(Oc3ccccc3)nc21`, the Potency was more than 20 µM.
To `CN(Cc1ccco1)c1ccnc(-c2ccoc2)n1` belongs more than 20 µM; to `CN1CCN(c2cc(-c3ccoc3)ncn2)CC1`, more than 20 µM.
For `COc1ccc2[nH]cc(CCNc3cc(-c4cccnc4)ncn3)c2c1` the value was more than 20 µM.
`CN(C)c1ncc2nc(-c3ccccc3)c(=O)n(CCc3ccccc3)c2n1`: the Potency is more than 20 µM.
For `COc1ccccc1CNc1ncnc2ccc(-c3c(C)noc3C)cc12` the value was more than 20 µM.
For `CCNc1ncc2nc(-c3ccccc3)c(=O)n(C)c2n1` the value was more than 20 µM; for `Cc1cnc(CNc2ncnc3ccc(-c4ccoc4)cc23)cn1`, more than 20 µM.
To `COc1ccccc1CN1CCC2(CC1)CCN(C(=O)c1c(C)noc1C)CC2` belongs more than 20 µM; to `COc1ccccc1CCn1c(=O)c(CCc2ccccc2)nc2cncnc21`, more than 20 µM; to `COc1cccc(Cn2c(=O)cnc3cnc(N4CCN(C)CC4)nc32)c1`, more than 20 µM.
Take `COc1ncc2nc(-c3cc(F)cc(F)c3)c(=O)n(C[C@H]3CCCO3)c2n1`: the Potency was more than 20 µM.
For `CN(C)c1ncc2nc(-c3ccc(F)cc3)c(=O)n(C[C@H]3CCCO3)c2n1` the value was more than 20 µM.
To `CN(C)c1ncc2nc(-c3cccs3)c(=O)n(Cc3cccs3)c2n1` belongs more than 4 µM; to `Cc1ccccc1-c1cc(N2CCNCC2)ncn1`, more than 20 µM.
For `Cc1cnc(CNc2ccnc(-c3ccc(C(=O)N(C)C)cc3)n2)cn1` the value was more than 20 µM.
